Screens deposited in PubChem by several laboratories.
The list is not random: actives were taken first. Their share in the collection is about 1.7%.
LYP inh 2: blocks human PTPN22 phosphatase activity. actives 0.21% (n = 96,000). AID 640. Q9Y2R2. inhibition, % at 2 µM. recombinant LYP catalytic domain, DiFMUP fluorescence;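 active = inhibition at 2 µM at or above a set limit, the screen mean plus 3 SD, cut at about 24% in these data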;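 note: 0% = DMSO with enzyme and 100% = enzyme fully blocked by orthovanadate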
Target sequence (Q9Y2R2 whole entry, looked up, the tested form may be a part): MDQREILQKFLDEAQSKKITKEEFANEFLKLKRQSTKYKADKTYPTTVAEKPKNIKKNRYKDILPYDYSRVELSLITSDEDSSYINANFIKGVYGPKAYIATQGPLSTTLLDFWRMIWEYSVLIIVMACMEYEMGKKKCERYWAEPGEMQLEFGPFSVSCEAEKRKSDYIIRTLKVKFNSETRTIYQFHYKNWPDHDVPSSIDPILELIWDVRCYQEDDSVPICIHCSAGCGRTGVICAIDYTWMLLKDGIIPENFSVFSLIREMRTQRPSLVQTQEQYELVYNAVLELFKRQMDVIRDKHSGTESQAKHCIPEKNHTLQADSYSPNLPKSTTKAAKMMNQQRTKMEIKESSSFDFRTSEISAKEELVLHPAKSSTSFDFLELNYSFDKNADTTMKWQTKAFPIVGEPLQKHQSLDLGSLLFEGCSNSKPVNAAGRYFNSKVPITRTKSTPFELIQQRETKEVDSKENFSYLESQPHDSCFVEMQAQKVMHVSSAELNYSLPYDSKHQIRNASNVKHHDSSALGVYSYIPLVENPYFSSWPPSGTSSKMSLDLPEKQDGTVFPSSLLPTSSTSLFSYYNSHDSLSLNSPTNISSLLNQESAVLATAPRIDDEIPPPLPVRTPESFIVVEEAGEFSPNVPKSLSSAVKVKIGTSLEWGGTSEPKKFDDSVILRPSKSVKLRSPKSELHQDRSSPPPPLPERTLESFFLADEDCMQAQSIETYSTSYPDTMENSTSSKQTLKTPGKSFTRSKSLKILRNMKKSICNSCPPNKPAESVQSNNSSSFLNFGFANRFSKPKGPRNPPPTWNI
Measles CPE: protection of cells from measles virus. protection (pct of control), % at 4 µM. actives 1.5% (n = 140,000). Measles virus-infected cells, CPE protection, absorbance. AID 841; in the data active = protection mostly above about 24%, no sharp cut-off; inactive = mostly below about 26%
PTPN22 act: activators of human LYP (PTPN22) phosphatase. recombinant LYP, DiFMUP fluorescence; 0 = plate median, 100 = signal doubled. actives 0.11% (n = 96,000). activation, % at 2 µM;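 active = activation at 2 µM above a set limit, the mean plus 5 SD, cut at about 37% in these data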
Starred values were filed as active, the others as inactive; . = no result given.

SMILES | LYP inh 2 | Measles CPE | PTPN22 act
CCCCCCc1cc2cc(-c3nnc(-c4cc(OC)c(OC)c(OC)c4)o3)c(=O)oc2cc1O | 43* | 6 | -43
CCCCn1c(SCC(N)=O)nc2c(sc3ccccc32)c1=O | -10 | 4 | 9
CCOC(=O)c1cn(-c2nc(-c3ccc(Cl)c(Cl)c3)cs2)c2c(F)c(N3CCOCC3)c(F)cc2c1=O | 28* | 3 | -25
COc1ccc(CCNC(=O)CSc2nn(-c3ccccc3)c(=S)s2)cc1OC | . | 20 | .
CCCC(=O)NC(Nc1cc(C(F)(F)F)ccc1Cl)C(Cl)(Cl)Cl (stereo not given) | -1 | 2 | 5
CCCNS(=O)(=O)c1cccc(C(=O)NC2CCCc3ccccc32)c1 (stereo not given) | 4 | 41* | -5
CC1CCN(C(=S)Nc2ccc3nc4n(c(=O)c3c2)CCCCC4)CC1 | . | 4 | .
COc1c(C)cc(Br)cc1C(=O)O | 4 | 18 | -4
O=C1CN(c2nc(-c3ccccc3)c3ccccc3n2)c2ccccc2N1 | . | 13 | .
Cc1nonc1OCC(C)(COc1nonc1C)NC(=O)c1ccccc1 | 0 | 17 | -2
O=C(CSC1=NCCN1)C1COc2ccccc2O1 (stereo not given) | . | 31* | .
Nc1ccc(-c2cnc(-c3ccc(N)cc3)nc2)cc1 | -5 | 69* | 6
NC(=O)Cn1c(S(=O)(=O)Cc2ccccc2)nc2ccccc21 | -11 | . | 3
CCOc1ccc(-c2nnn(CC(=O)c3ccc4c(c3)OCCO4)n2)cc1 | 2 | 9 | -4
COC(=O)CC1COc2ccccc2N1C(=O)c1cccc(Cl)c1 (stereo not given) | 6 | 26* | -2
Cc1cnc(C(=O)NCCc2ccc(S(=O)(=O)NC(=O)NC3CCCCC3)cc2)cn1 | . | 84* | .
CC(C)CNC(=O)CC(=O)N/N=C/c1cccs1 | . | 25* | .
Cc1onc(-c2ccccc2Cl)c1C(=O)N1CCN(C(=O)c2ccco2)CC1 | 0 | 6 | 0
Cc1ccoc1C(=O)NCCCNC(=O)c1occc1C | -2 | 11 | 0
CC1(C)OC(=O)C(C(c2ccccc2)C(C#N)C(N)=O)=C(O)O1 (stereo not given) | . | 1 | .
O=C(NC(c1ccccc1)c1c(O)ccc2ccccc12)c1ccccc1Cl (stereo not given) | 2 | 11 | 4
Cc1ccc(N2CCN(C3=NC(=O)/C(=C\c4cn[nH]c4-c4ccccc4)S3)CC2)cc1 | . | 9 | .
CC(=O)OC(C(=O)Nc1ccccc1)C(C)S(=O)(=O)c1ccccc1 (stereo not given) | -15 | 6 | 15
NNC(=O)C12CC3CC(C1)CC(n1ncnn1)(C3)C2 | . | 9 | .
CC(C)c1ccccc1OCC(=O)NCC(c1cccs1)N1CCOCC1 (stereo not given) | 0 | 29* | 4
SMILES | LYP inh 2 | Measles CPE | PTPN22 act
Cc1ccc(NC(=O)c2ccc(CSc3nnc(-c4ccncc4)n3C)cc2)c(C)c1 | -1 | 100* | 4
CCNC(=S)N/N=C/c1cn(Cc2ccc(F)cc2)c2ccccc12 | . | 29* | .
C(=N\n1cnnc1)/c1cn(-c2cccs2)nc1-c1ccccc1 | -9 | 0 | 6
Cc1c(NC(=O)CC(=O)Nc2c(C)n(C)n(-c3ccccc3)c2=O)c(=O)n(-c2ccccc2)n1C | 1 | 6 | -2
COCCCNC(=O)CN(c1ccc(OC)cc1)S(=O)(=O)c1ccc(NC(C)=O)cc1 | -2 | 53* | 0
Cc1ccc(CN2CCc3c(OCC(=O)Nc4cc(C)ccc4C)cccc3C2=O)cc1 | . | 3 | .
CCCN(CCC)C(=O)Cn1ccc(=N)c2ccccc21 | -2 | 6 | 2
CCOc1cccc(C(=O)Nc2ccc3oc(Cc4ccc(Cl)cc4)nc3c2)c1 | 12 | 33* | -12
CCNS(=O)(=O)c1ccc(NC(=O)c2ccccc2)cc1 | 0 | 11 | 1
O=C(CN1C(=O)CCC1=O)Nc1nc(-c2ccc(Cl)s2)cs1 | . | 5 | .
CCOC(=O)Cn1c(S(=O)(=O)Cc2cccc(F)c2)nc(-c2ccccc2)c1-c1ccccc1 | 4 | 31* | 3
Nc1nnnn1/N=C/c1ccccc1OCc1ccccc1 | -8 | 4 | 6
CN(Cc1ccccc1)Cc1nc2c(c(=O)n(C)c(=O)n2C)n1Cc1ccccc1Cl | -4 | 53* | 3
Cc1cccc(NC(=O)C2CCCN2C(=O)Oc2ccccc2)c1C (stereo not given) | 4 | 12 | -3
N#Cc1c(NC(=O)CSc2ccccn2)oc(-c2ccccc2)c1-c1ccccc1 | -2 | 33* | 6
COc1ccc(C2N(C(=O)CN3CCOCC3)CCN2S(=O)(=O)c2ccccc2)cc1 (stereo not given) | -8 | 24 | 6
C=CCOC(=O)COc1ccc2c(C)c(C)c(=O)oc2c1C | 3 | 3 | 1
N#Cc1c(Nc2ccccc2)c(/C=N/N=C/c2ccccc2)c[nH]c1=O | . | 26* | .
C/C(N)=C(/C#N)C(=O)COC(=O)COc1ccc(Cl)cc1 | -9 | 12 | 7
O=C(CNC(=O)c1ccncc1)N/N=C/c1cc(Br)ccc1O | . | 11 | .
O=[N+]([O-])c1cc(C(F)(F)F)ccc1NCCOc1ccccc1 | . | 11 | .
COC(=O)[C@H](CC(C)C)NC(=O)Nc1cccc(Br)c1 | . | 9 | .
O=C(COC(=O)c1cccs1)NCc1ccc2c(c1)OCO2 | . | 97* | .
CCCCSc1nc2c(cc1C#N)CCC2 | -26 | 0 | 20
COc1cccc(C(=O)Nc2nc(-c3ccc(S(=O)(=O)N4CCOCC4)cc3)cs2)c1 | 0 | 24 | -1
SMILES | LYP inh 2 | Measles CPE | PTPN22 act
CN(C)c1ccc(C(=O)c2ccccc2)cc1 | 4 | 44* | -4
O=C(NCCOc1ccccc1F)c1cc(F)c(F)cc1Cl | . | 33* | .
O=C(Cc1cccs1)Nc1nc(-c2ccc(F)cc2F)cs1 | -4 | 16 | 4
C(=N\n1cnnc1)/c1ccc(-c2ccccc2)cc1 | . | 5 | .
Cc1cc(C)nc(NS(=O)(=O)c2ccc(NC(=O)C3(c4ccc([N+](=O)[O-])cc4)CCCC3)cc2)n1 | . | 13 | .
Cc1cc(-c2ccco2)n(CC(=O)O)n1 | . | 17 | .
CCCN(CCC)c1ncnc2c1cnn2-c1ccc(OC)cc1 | -7 | 92* | 2
CC(C)COC(=O)C1C(=O)CC(C)(O)C(C(=O)OCC(C)C)C1c1cccnc1 (stereo not given) | -6 | 20 | 3
O=C(O)CNC(=O)C1COc2ccccc2O1 (stereo not given) | -10 | 12 | 10
CC1(C)CC(=O)C(C=NCCCO)=C(O)C1 | 1 | 12 | -3
COc1ccc2c(c1)O[C@H](c1ccc3c(c1)OCO3)[C@@H](O)C2=O | . | 27* | .
COc1ccc(-n2nc(C(=O)NCC(=O)NCc3ccco3)c3ccccc3c2=O)c(OC)c1 | -6 | 9 | 7
COc1ccc(CCNC(=O)NC2CCCCC2)cc1 | 1 | 13 | -2
CCCCn1c(C)nc2c(=O)n(C)c(=O)[nH]c21 | 6 | 29* | -8
Cc1cc(C)c(C)c(S(=O)(=O)N2C(=S)NC(=O)C2C(C)C)c1C (stereo not given) | 12 | 5 | -15
Cc1ccc(Cn2c(Sc3ncccn3)nc3c2c(=O)[nH]c(=O)n3C)cc1 | . | 18 | .
O=C(O)Cc1nc2nc3c(c(=O)n2[nH]1)CCCC3 | . | 8 | .
CCN1CCN(c2ncnc3c2cnn3-c2ccccc2)CC1 | 5 | 7 | -7
Cc1cccc(CCNc2nc3ccccc3n3nnnc23)c1 | 7 | 5 | -2
COC(=O)CSc1nc2ccccc2o1 | -4 | 43* | 1
